Screen size: about 420,000 compounds; about 50,000 (12%) were called active. Roughly 26% stayed inconclusive and do not appear here. The sample as a whole holds a higher share of actives than the screen did. Values without a mark were called inactive. The call rests on the fitted dose curve; in most records, active means well fitted inhibition curve with a large enough effect; inconclusive means small, poorly fitted or top-dose-only effect; inactive means flat fitted curve, though single readings scatter.
experiment: qHTS for Inhibitors of human tyrosyl-DNA phosphodiesterase 1 (TDP1): qHTS in cells in presence of CPT; conditions: chicken DT40 Tdp1-/-;hTDP1 cells + 20 nM CPT, ATP luminescence, 48 h; series mostly up to 46.2 µM; activity change, negative = growth inhibition: at the top concentration; further: nearly all actives have a fitted effect of over 55% in size
How it was run: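 Cell growth measured by CellTiter-Glo luminescence after a minimum 48 h, 37 C compound exposure with 20 nM CPT in Tdp1-knockout DT40 cells stably expressing hTDP1, seeded 400/well; qHTS titration format.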
On the % scale 0 is the no-effect control and ±100 the full control effect; potency means the concentration at half of the fitted maximal effect.

Row | Structure (SMILES) | activity change, negative = growth inhibition [%] | Potency
1 | CN(NC(=O)c1ccccc1)c1nc2ccccc2nc1C(F)(F)F | – | 8.2 µM (active)
2 | COc1ccc(Cc2nnc(SCC(=O)Nc3ccc(C)c(Cl)c3)[nH]c2=O)cc1 | 3.75 | –
3 | CCOc1ccccc1NC(=O)C1CCCN(C(=O)Nc2ccccc2)C1 (stereo not drawn) | -4 | –
4 | COc1ccc([C@@H]2[C@@H]3C(=O)N(C(C)(C)C)C(=O)[C@@H]3[C@]3(Cc4ccccc4)C(=O)N(c4cccc(Br)c4)C(=O)N23)cc1 | 3.95 | –
5 | CSc1ccc(CNC(=O)C2(C)CCCN2C)cc1 (stereo not drawn) | -10.1 | –
6 | C[C@H](NC(=O)C1CC(=O)N(c2ccc3c(c2)OCCO3)C1)C(=O)N1CCC(C(=O)O)CC1 (stereo partly drawn) | -0.349 | –
7 | C/C=C/C(=O)OCc1csc(CC(=O)Nc2ccccc2C)n1 | -11.6 | –
8 | Cc1ccc(S(=O)(=O)Oc2ccc(/C=N/NC(=O)c3ccncc3)cc2)cc1 | -2.8 | –
9 | C[C@H]1CN([C@@H](C)CO)C(=O)CCCn2cc(nn2)CO[C@@H]1CN(C)S(=O)(=O)c1ccc(-c2ccccc2)cc1 | -26.9 | –
10 | COc1ccc(CCn2ccc(O)c(Cc3ccc(Cl)cc3Cl)c2=O)cc1OC | 3.26 | –
11 | COCCn1c(N)c(N(Cc2ccccc2)C(=O)C2CCCCC2)c(=O)[nH]c1=O | 2.65 | –
12 | Cc1cccc2cc(CN(Cc3nnnn3Cc3ccccc3)C3CCCC3)c(=O)[nH]c12 | – | 20.6 µM (active)
13 | COc1cccc(CNC(=O)C2CCC(CNS(=O)(=O)c3cccs3)CC2)c1 (stereo not drawn) | -7.39 | –
14 | CSc1ncccc1C(=O)NCc1ccccc1Cl | 11.7 | –
15 | Cc1onc(-c2ccccc2)c1-c1nnc(COC(=O)c2ccc(N(C)C)cc2)o1 | – | 20.6 µM (active)
16 | Cc1cccc(NC(=O)c2cccc(C(F)(F)F)c2)c1 | -9.45 | –
17 | Cc1ccc(CN2CCC(CNC(=O)c3cnn(-c4ccccc4Cl)c3C3CCN(C(=O)OC(C)(C)C)CC3)CC2)cc1 | – | 5.8 µM (active)
18 | Cc1cc(OCC(=O)NCC(O)c2ccccc2)c2c(C)c(C)c(=O)oc2c1 (stereo not drawn) | -26.3 | –
19 | Cc1ccc(S(=O)(=O)N2CCN(C)CC2)cc1 | 18.1 | –
20 | CC(C)(O)CCC(O)[C@@](C)(O)C1CC[C@]2(O)C3=CC(=O)C4CC(O)C(O)C[C@]4(C)C3CC[C@]12C (stereo partly drawn) | 13.7 | –
21 | CCCCC(=O)OC1=CN(Cc2ccccc2)S(=O)(=O)c2ccccc21 | 12.4 | –
22 | Cc1cc(-c2ccc(S(=O)(=O)N3CCN(c4cccc(C(F)(F)F)c4)CC3)s2)on1 | -22.2 | –
23 | O=C(C[n+]1cc(Br)cc2ccccc21)c1ccc(F)cc1 | – | 14.1 µM (active)
24 | CCc1ccc(NC(=O)CCNS(=O)(=O)c2cccs2)cc1 | -1.58 | –
25 | Cc1cc(C)n(S(=O)(=O)c2cccc([N+](=O)[O-])c2)n1 | -8.29 | –
26 | C[C@@H]1CC2=C(C(=O)OC(C)(C)O2)[C@@H](C2CC2)O1 | 2.46 | –

Row | Structure (SMILES) | activity change, negative = growth inhibition [%] | Potency
27 | CCN(CC)CCNC(=O)CCCCCn1c(=O)[nH]c2cc(C(=O)OC)ccc2c1=O | -21.7 | –
28 | CC(C)Cn1c(SCC(=O)Nc2ccc(Cl)cc2F)nc(O)cc1=O | 26.8 | –
29 | Cc1cccc(NC(=O)CN2CCN(CC(=O)NCC3(N4CCCCC4)CCCCC3)CC2)c1C | -16.1 | –
30 | COc1ccc2nc(N3C(=O)C(O)=C(C(=O)c4ccco4)C3c3ccco3)sc2c1 (stereo not drawn) | 2.99 | –
31 | CC(=O)Nc1sc2c(c1C(c1cccc(F)c1)N1CCN(CCO)CC1)CCCC2 (stereo not drawn) | – | 23.1 µM (active)
32 | c1ccc(NCc2cccc3ccccc23)nc1 | -7.92 | –
33 | Cc1ccc(CC2CC(=O)N(c3cc(C)ccc3C)C2=O)cc1 (stereo not drawn) | 2.68 | –
34 | COc1ccccc1Cc1c(-c2ccc(Cl)cc2)nc2c3ccccc3ccn12 | – | 25.9 µM (active)
35 | COc1ccc2c(CN3CCN(S(=O)(=O)c4cccs4)CC3)cc(=O)oc2c1 | -24.3 | –
36 | O=C(c1cnn(-c2ccc(Cl)cc2)c1)c1ccccc1O | -19.7 | –
37 | O=C(Nc1ccc(N2CCOCC2)cc1)c1cccc2c(-c3ccc(F)c(F)c3)coc12 | -58.3 | –
38 | Cc1nnc(N2CCCC(C(=O)NCCN(C)C)C2)c2nn(-c3ccccc3)c(C)c12 (stereo not drawn) | -16.4 | –
39 | COc1cc(Cl)c(NC(=O)C(NS(=O)(=O)c2cccs2)C(C)C)c(OC)c1 (stereo not drawn) | -25.9 | –
40 | C=CCC(NC(=O)Cc1ccccc1)C(=O)NCCC (stereo not drawn) | -4.46 | –
41 | O=C(COC(=O)c1cccnc1Cl)NC12CC3CC(CC(C3)C1)C2 | -1.45 | –
42 | CC(C)(C)S(=O)(=O)N1Cc2cc(CO)cc(CCO)c2[C@H]1CCO | -2.54 | –
43 | Cn1c(N)c(C(=O)COC(=O)/C=C/c2cccc(C(F)(F)F)c2)c(=O)n(C)c1=O | -18 | –
44 | CC(=O)NC12CC3CC(C1)CC(C(=O)N1CCN(S(=O)(=O)c4cccs4)CC1)(C3)C2 | -8 | –
45 | COc1ccc2oc(C(=O)NCc3ccco3)c(C)c2c1 | -28.7 | –
46 | CCCC(=O)Nc1nnc(-c2ccccc2)o1 | 0.251 | –
47 | C=CCNC(=O)c1ccc2nc(-c3ccco3)c(-c3ccco3)nc2c1 | – | 11.2 µM (active)
48 | CCOc1ccc(NS(=O)(=O)c2ccc(C(=O)NCC(c3ccccc3OC)N3CCCC3)cc2)cc1 (stereo not drawn) | – | 29.1 µM (active)
49 | Cc1ccc(-c2csc(NNC(=O)c3ccccc3)n2)cc1 | – | 4.11 µM (active)
50 | CN(CCC1CCOCC1)C(=O)CC1C(=O)NCCN1Cc1cccc(F)c1 (stereo not drawn) | -1.92 | –
51 | COc1ccc(-c2nnc(-c3ccc4ccccc4c3)o2)cc1 | -22.7 | –
52 | CCc1ccccc1NC(=O)[C@@H]1CCC(=O)N1C1OC(=O)c2c1ccc(OC)c2OC (stereo partly drawn) | -13.3 | –

Row | Structure (SMILES) | activity change, negative = growth inhibition [%] | Potency
53 | Cc1ccc(CC2CC(=O)N(c3nc(C)cc(C)n3)C2=O)cc1 (stereo not drawn) | 16.3 | –
54 | Cc1ccc(CSCC(=O)N(C)CC(=O)Nc2cccc(F)c2)cc1 | -3.39 | –
55 | COc1ccc(CN2CCNC(=O)C2CC(=O)N(C)Cc2ccccn2)cc1OC (stereo not drawn) | 3.3 | –
56 | COc1ccc(-c2csc(C(O)c3cccc(Cl)c3)n2)cn1 (stereo not drawn) | – | 16.4 µM (active)
57 | c1ccc(-c2ccc(OCCN3CCOCC3)cc2)cc1 | -8.28 | –
58 | COc1ccccc1C(=O)NCCn1cc(SCC(=O)NCc2ccco2)c2ccccc21 | -19.3 | –
59 | CCS(=O)(=O)c1ccc(-c2cccc(NC(=O)c3ccc(Br)o3)c2)nn1 | 3.85 | –
60 | CC1Cc2ccccc2N1CC(=O)Nc1ccc2c(c1)OC(F)(F)O2 (stereo not drawn) | -15.8 | –
61 | N/C(=N\OC(=O)CC1CCCCC1)c1ccccc1 | 3.6 | –
62 | O=S(=O)(c1ccc(Br)c2ccccc12)N1CCOCC1 | 5.94 | –
63 | O=C(N/N=C/c1ccc2c(c1)OCO2)c1ccc(Cn2cc([N+](=O)[O-])cn2)o1 | 0.995 | –
64 | Cc1ccc(N2C(=O)CC(NCc3ccc4c(c3)OCO4)C2=O)cc1Cl (stereo not drawn) | 2.01 | –
65 | COc1ccc2c(c1)CCC/C2=N\OC(=O)c1ccccc1F | 0.0235 | –
66 | CCOCCCNC(=O)C(NC(=O)Cc1c[nH]c2ccccc12)c1ccc(OC)cc1 (stereo not drawn) | 2.87 | –
67 | Cn1c(SCC(=O)NC2CCCCC2)nnc1-c1cc2ccccc2o1 | -15.6 | –
68 | CC(=O)Nc1cccc(NC(=O)CSc2cn(CC(=O)N3CCCC3)c3ccccc23)c1 | -26.7 | –
69 | OC(COCc1ccco1)CN1CCN(c2ccccc2)CC1 (stereo not drawn) | -6.96 | –
70 | CCOc1ccc(-c2cc(C(=O)N/N=C/c3ccc(O)cc3)c3ccccc3n2)cc1 | – | 1.84 µM (active)
71 | Cc1cc(Nc2cccc(C(F)(F)F)c2)nc2ccc(NC(=O)c3ccc(=O)[nH]c3)cc12 | – | 16.4 µM (active)
72 | COc1ccc2oc(=O)cc(CN3CCOCC3)c2c1 | -16.2 | –
73 | COc1ccc(CCNC(=O)c2ccc(NC(=O)CC3SC(N4CCCCC4)=NC3=O)cc2)cc1OC (stereo not drawn) | -27.3 | –
74 | Cc1cc(C)c2c(=O)[nH]c(SCC(=O)Nc3ccc(Br)cc3)nc2n1 | -23.8 | –
75 | CC(=O)N(OCc1ccc(OC(C)C)c(Cl)c1)C(C)=O | 2.14 | –
76 | CCOC(=O)c1ccc(NC(=O)C2CC(=O)N(c3ccc4c(c3)OCCO4)C2)cc1 (stereo not drawn) | -27 | –
77 | Cc1cc(OC(=O)c2ccc(OC(C)C)cc2)c([N+](=O)[O-])c(=O)[nH]1 | -2.01 | –
78 | Cc1c(Cl)cccc1NC(=O)CCC(=O)N/N=C/c1ccco1 | -12.2 | –

Row | Structure (SMILES) | activity change, negative = growth inhibition [%] | Potency
79 | Cc1cc2nc(C)n(CCCNC(=O)Nc3ccccc3)c2cc1C | -18.6 | –
80 | O=C(CN1C(=O)NC(Cc2c[nH]c3ccccc23)C1=O)Nc1ccccc1C(F)(F)F (stereo not drawn) | -16.4 | –
81 | Cc1c(Cl)cnc(NC(=O)COC(=O)C2CCCC2)c1Cl | -2.84 | –
82 | Cc1ccc(C)c(N2CCN(S(=O)(=O)c3ccc4c(c3)C(C(C)C)C(=O)N4)CC2)c1 (stereo not drawn) | – | 20.6 µM (active)
83 | O=S(=O)(c1ccc(F)cc1)N1CCN(Cc2ccccc2C(F)(F)F)CC1 | -16 | –
84 | CCOC(=O)c1c(S(=O)(=O)N2CCCC(C(=O)NCc3cccc(C)c3)C2)c(C)n(C)c1C (stereo not drawn) | -6.53 | –
85 | CCCS(=O)(=O)N1CCC(n2c(C(F)(F)F)nc3cccnc32)CC1 | – | 3.66 µM (active)
86 | CC1(C)CC(=O)CC2(C1)NCC(c1ccccc1Cl)c1c2[nH]c2ccccc12 (stereo not drawn) | – | 18.4 µM (active)
87 | CN(C)C(=O)c1cccc(-c2cnc3sc(NCc4ccc5c(c4)OCO5)nn23)c1 | – | 16.4 µM (active)
88 | COc1cc(C(=O)OCC(=O)N(CC(C)C)C2CCS(=O)(=O)C2)ccc1OCC(C)C (stereo not drawn) | -4.05 | –
89 | COc1cccc(CNn2cn[nH]c2=S)c1OCc1ccccc1 | 8.15 | –
90 | O=[N+]([O-])c1ccc(N2CCN(c3ccc(O)cc3)CC2)c(Cl)c1 | -70.1 | –
91 | CCOC(=O)c1c(C)oc2ccc(N(C(=O)c3ccncc3)S(=O)(=O)c3ccc(CC)cc3)cc12 | – | 5.8 µM (active)
92 | COc1ccccc1N1CCN(CCCNC(=O)c2cnn(-c3ccccc3Cl)c2C2CCN(C(=O)OC(C)(C)C)CC2)CC1 | – | 8.2 µM (active)
93 | O=C(Nc1cc2c3c(c1)C1CCCC1CN3CC1CCCC21)c1ccc([N+](=O)[O-])cc1 (stereo not drawn) | -17.6 | –
94 | COc1ccccc1C(=O)CSc1cccc[n+]1[O-] | 2.9 | –
95 | CC(=O)c1ccc(S(=O)(=O)Nc2ccc(-c3ccc4nncn4n3)cc2)cc1 | 26 | –
96 | COc1ccccc1/C=C1\SC(=O)N(CCC(=O)N(C)C2CCS(=O)(=O)C2)C1=O (stereo not drawn) | -20.6 | –
97 | O=C(Nc1ccc([N+](=O)[O-])cc1)c1cnn2c1NC(=C1CC1)C=C2C(F)F | 0.0748 | –
98 | CN1C[C@@H](CO)O[C@@H](n2cnc3c(N4CCN(CCO)CC4)ncnc32)C1 | -0.685 | –
99 | COc1ccccc1NC(=O)c1cc(N2C(=O)C3C4CCC(C4)C3C2=O)ccc1Cl (stereo not drawn) | 3.9 | –
100 | O=C(c1cc(COc2c(F)cccc2F)on1)N1CCSCC1 | -14.8 | –
101 | CN1C(=O)/C(=C/c2ccc(C(=O)NC3CCCC3)cc2)Oc2ccccc21 | – | 13 µM (active)
102 | COCCn1c(SCC(=O)Nc2nc(C)cs2)nnc1C(C)C | -14.4 | –
103 | CCn1c(SCC(=O)N2CCCC2=O)nc2ccccc21 | 1.3 | –

Source: PubChem BioAssay AID686979 (National Center for Advancing Translational Sciences (NCATS), 2013)
